Bioassay records (PubChem)
KCNQ2 enhance – potentiators of rat KCNQ2 potassium channel; Potassium voltage-gated channel subfamily KQT member 2 (Rattus norvegicus), O88943; CHO-K1 KCNQ2, FluxOR thallium flux fluorescence; hits give high values; B-score at 10 µM; hit rate 0.54% among 310,000; AID 2239, 2010;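 active = fluorescence ratio B-score at least 3 SD of library B-scores, with initial fluorescence B-score within 3 of them, cut at about 5.3 in these data; same plate scores as AID 2156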;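 note: B-score of peak minus minimum over baseline fluorescence ratio after K+ and Tl+ stimulus; positive B-score means potentiation of KCNQ2 with more thallium influx and brighter signal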
KCNQ2 inh – rat KCNQ2 potassium channel inhibitors, primary screen, cell-based, CHO-K1, FluxOR thallium flux, B-score; B-score at 10 µM; hit rate 1.1% among 310,000; 20 min; hits give low values;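 active = fluorescence ratio B-score at most minus 3 library SDs, with starting brightness B-score within 2 library SDs, cut at about -5.5 in these data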
Kir21 conf inh – mouse Kir2.1 channel blockers, retest, confirmation, cell-based, FluxOR thallium flux, duplicate; Tl flux remaining, % of negative control (hits give low values), % at 10 µM; Kir2.1-expressing cells, FluxOR thallium flux fluorescence; hits give low values; shares compounds with KCNQ2 enhance; hit rate 41% among 2,300;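 active = Primary-screen hit whose thallium flux fell at least 3 control SD below untreated wells in both duplicates, with normal baseline fluorescence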;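 note: 0% = blank wells without stimulus and 100% = stimulated no-compound controls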
HEK293 ctr – parental HEK293 activity in Kir2.1 inhibitor counter-screen. shares compounds with KCNQ2 enhance. hit rate 19% among 2,300. FluxOR signal as % of negative control (100 = no effect), % at 10 µM. parental HEK293 cells, FluxOR thallium flux fluorescence; 0% = unstimulated blank wells;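 active = dye signal at least 3 control SD above or below untreated wells in both duplicates, raw fluorescence within 3, either direction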;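 note: percent is based on the flux ratio of peak minus minimum fluorescence over baseline F0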
CHO-K1 Tl ctr – nonspecific thallium flux increase in parental CHO-K1, confirmation, counter-screen for KCNQ2 potentiator project, cell-based, FluxOR thallium flux, duplicate; shares compounds with KCNQ2 enhance; parental CHO-K1 cells, FluxOR thallium flux fluorescence; zero = vehicle mean+3SD, 100% = vehicle-minus-blank window; activity increase over 3SD of controls, % at 10 µM; hit rate 43% among 1,200;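 active = signal rise of at least 3 SD above the untreated control mean, in both duplicate wells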;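 note: counter screen of KCNQ2 potentiator hits so any rise reflects channel-independent effects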
KCNQ1 pot spec – human KCNQ1 channel potentiation off-target, confirmation, selectivity assay for KCNQ2 potentiator project, cell-based, CHO, FluxOR thallium flux; shares compounds with KCNQ2 enhance; activation over 3SD threshold, % at 10 µM; AID 2283, 2010; CHO KCNQ1 stable, FluxOR thallium flux fluorescence; beyond 3SD, as % of vehicle-control signal; hit rate 28% among 1,200;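 active = fluorescence ratio rise of at least 3 SD of vehicle wells above their mean, in both replicate wells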;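 note: 0% = vehicle mean plus 3 SD and 100% = vehicle minus unstimulated blank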
KCNQ2 pot confirm – rat KCNQ2 channel potentiators, confirmation, cell-based, CHO, FluxOR thallium flux, duplicate; AID 2287, 2010; potentiation, less the hit threshold, % at 10 µM; CHO-KCNQ2 cells, FluxOR thallium flux fluorescence; hit rate 68% among 1,200; shares compounds with KCNQ2 enhance;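 active = fluorescence ratio rising 3 SD or more over the vehicle control mean in both replicates, plus primary screen hit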;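 note: peak minus minimum thallium fluorescence divided by baseline after K/Tl stimulus; 0% = vehicle mean plus 3 SD and 100% = vehicle minus unstimulated blank difference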
Kir2-1 sel – mouse Kir2.1 channel activation off-target, confirmation, selectivity assay for KCNQ2 potentiator project, cell-based, HEK293, FluxOR thallium flux; HEK293 Kir2.1, FluxOR thallium flux fluorescence; AID 2345, 2010; shares compounds with KCNQ2 enhance; hit rate 2% among 1,200; activity over 3SD threshold, % at 10 µM;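 active = fluorescence ratio rise of at least 3 SD above the vehicle-control mean, seen in both replicates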;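 note: 0% = vehicle mean plus 3 SD and 100% = vehicle minus no-stimulus blank window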
KCNQ2 W236L MoA – potentiators of retigabine-insensitive KCNQ2 W236L, mechanism study for KCNQ2 potentiator project, cell-based, rat KCNQ2 W236L, CHO, automated patch clamp. shares compounds with KCNQ2 enhance. automated patch clamp current. current increase over 3SD of negative controls (%), hits give high values, % at 25 µM. hit rate 10% among 940. AID 2558, 2010;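 active = current increase at least 3 SD of the untreated controls above them in both duplicate recordings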
* hit, by the source's call. Only some compounds are listed: those with a hit (about 1.6% of all), similar ones and a draw of the others.

CC(C(=O)NCCCc1ccccc1)n1cccc1C(=O)c1ccccc1 (configuration not stated) was read as KCNQ2 inh inactive, Kir21 conf inh 64%* and HEK293 ctr inactive.
For CCn1cc(CCC(=O)NCCc2ccccc2)c2ccccc21 the results were KCNQ2 inh inactive.
For O=C(Nc1nnc(-c2ccc3c(c2)CCCC3)o1)c1c(F)cccc1F the results were KCNQ2 inh inactive.
For COc1ccc(-c2ccc(NC(=O)c3ccco3)cc2)nn1 the results were KCNQ2 inh inactive.
Cc1cc(Cl)cc(Br)c1OCCCNCC(C)O (configuration not stated) was read as KCNQ2 enhance 1.3, KCNQ2 inh inactive, Kir21 conf inh 27%* and HEK293 ctr inactive.
For Cn1c(=O)c2c([nH]c(=O)n2C)n(Cc2ccccc2)c1=O the results were KCNQ2 inh inactive.
For CC(CCCN(C)C)C(Cc1ccccc1)c1ccccc1 (configuration not stated) the results were KCNQ2 inh inactive, Kir21 conf inh 48%* and HEK293 ctr inactive.
For CCCCCCCCC[n+]1cccc2c3ccccc3ccc21 the results were KCNQ2 inh inactive, Kir21 conf inh 6.5%* and HEK293 ctr inactive.
Screening O=C(/C=C/c1ccccc1[N+](=O)[O-])N1CCc2ccccc2C1 returned KCNQ2 inh inactive.
`O=S(=O)(NCC(O)c1ccccc1)c1cc(Cl)sc1Cl` (configuration not stated) gave KCNQ2 enhance 0.13 and KCNQ2 inh inactive.
`COc1ccc(-c2nn(-c3ccccc3)cc2C(=O)NC(=S)NNC(=O)c2ccncc2)cc1` gave KCNQ2 inh inactive.
For COc1cccc(N2CCN(C(=S)NCc3ccco3)CC2)c1 the results were KCNQ2 inh inactive.
For CCCCS(=O)CC(COC)OC(=O)c1ccccc1 (configuration not stated) the results were KCNQ2 enhance 0.03 and KCNQ2 inh inactive.
c1ccc(-c2ccccc2OCCOCCN2CCc3ccccc3C2)cc1 was read as KCNQ2 inh inactive, Kir21 conf inh 50%* and HEK293 ctr inactive.
